Records with an inconclusive call do not appear. Active and inactive are the calls of the source. The call rests on the fitted dose curve; in most records, active means well fitted curve in the direction sought with a large enough effect; inconclusive means small, poorly fitted or top-dose-only effect, or another doubt; inactive means no such curve, though single readings can be large; an effect the other way counts as inactive or inconclusive.
Experiments:
[1] = Cell Viability - LYMP2-004 (AID 966); further: nearly all actives have a fitted effect of over 65% in size
Method in brief: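 qHTS cytotoxicity: human lymphoblastoid line, 24 hr compound treatment, 37 C, complete medium. Viability read as cellular ATP via luciferase luminescence; tetraoctylammonium bromide served as positive control.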

[2] = Cell Viability - LYMP2-005 (AID 967);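 further: series mostly up to about 92 µM; cells exposed to compound for 24 h at 37 °C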
Method in brief: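 Acute cytotoxicity is scored as a concentration-dependent drop in intracellular ATP in human lymphoblastoid LYMP2-005 cells after 24 h compound treatment. ATP is quantified by luciferase luminescence, and AC50 is derived by Hill-equation modelling.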

[3] = Cell Viability - LYMP2-009 (AID 968);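 further: series mostly up to about 92 µM; cells exposed to compound for 24 h at 37 °C; nearly all actives have a fitted effect of over 55% in size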
[4] = Cell Viability - LYMP2-011 (AID 969); further: nearly all actives have a fitted effect of over 60% in size
Method in brief: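 In this qHTS cytotoxicity format, compounds are tested across concentrations on human lymphoblastoid cells in complete medium for 24 hours at 37 C. Viability is taken as cellular ATP measured by luciferase luminescence.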

[5] = Cell Viability - LYMP2-013 (AID 970);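 further: series mostly up to about 92 µM; cells exposed to compound for 24 h at 37 °C; nearly all actives have a fitted effect of over 55% in size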
Method in brief: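 Cytotoxicity is scored as a concentration-dependent drop in intracellular ATP in human lymphoblastoid cells after 24 hr compound exposure at 37 C. ATP is quantified by luciferase luminescence, and AC50 values come from Hill-equation modeling.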

[6] = Cell Viability - LYMP2-015 (AID 971); further: nearly all actives have a fitted effect of over 55% in size
Method in brief: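 Cells are seeded at 2500 per well and incubated 5 hr at 37 C. Compounds are added across a concentration series for 24 hr at 37 C. CellTiter-Glo is added, and luminescence is read after 30 min at room temperature.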

[7] = Cell Viability - LYMP2-019 (AID 973);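 further: cells exposed to compound for 24 h at 37 °C; nearly all actives have a fitted effect of over 55% in size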
Method in brief: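 Cytotoxicity is scored as a concentration-dependent drop in cellular ATP after cells (2500/well) receive compound for 24 hr at 37 C. Tetraoctylammonium bromide serves as positive control.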

[8] = Cell Viability - LYMP2-021 (AID 974)
Method in brief: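 Loss of cellular ATP, measured with a luciferase-based CellTiter-Glo readout, serves as the toxicity signal in human lymphoblastoid cells treated for 24 hours at 37 C. Potency is reported as AC50 from a standard Hill model.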

[9] = Cell Viability - LYMP2-023 (AID 975)
Method in brief: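 Steps: seed 2500 human lymphoblastoid cells per well, incubate 5 hr at 37 C, add compound for 24 hr at 37 C, add CellTiter-Glo, hold 30 min at room temperature, read luminescence. AC50 derived by Hill modelling.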

[10] = Cell Viability - LYMP2-017 (AID 972)
Method in brief: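 Cytotoxicity is scored as a concentration-dependent drop in cellular ATP in a human lymphoblastoid line after 24 hr treatment at 37 C. Values are AC50s from Hill-equation modelling.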

Measured: Potency

O=C(O)c1ccccc1Cl
not listed: [10]
inactive: all other assays above

Cc1ccc2cccnc2c1
not listed: [5]
inactive: all other assays above

CCCOCC(C)O (stereo not drawn)
not listed: [10]
inactive: all other assays above

Nc1ccccc1[N+](=O)[O-]
not listed: [5]
inactive: all other assays above

CCCC(Cl)CCCC(Cl)CCC(Cl)CCC(Cl)CCC(Cl)CCCC(Cl)CCC (stereo not drawn)
not listed: [5]
inactive: all other assays above

OC/C(Br)=C(\Br)CO
not listed: [5]
inactive: all other assays above

COc1ccc(N=[N+]([O-])c2ccc(OC)cc2)cc1
not listed: [5] | [8] | [10]
inactive: all other assays above

CC(=C/C=C/C(C)=C/C=C/C=C(C)/C=C/C=C(C)/C=C/C(=O)O)/C=C/C(=O)O
not listed: [5] | [8]
inactive: all other assays above

COC(=O)CCC(=O)OC
not listed: [10]
inactive: all other assays above

Nc1cccc(C(F)(F)F)c1
not listed: [5]
inactive: all other assays above

C=Cc1ccccn1
not listed: [10]
inactive: all other assays above

N#Cc1ccccc1
not listed: [10]
inactive: all other assays above

O=C(O)CN(CC(=O)O)CC(=O)O
not listed: [5]
inactive: all other assays above

CN(C)c1cccc(O)c1
not listed: [8] | [10]
inactive: all other assays above

CC(C)=C1CCC(C)CC1=O (stereo not drawn)
not listed: [5] | [8]
inactive: all other assays above

CCOc1ccccc1N
not listed: [8] | [10]
inactive: all other assays above

C[C@@H]1CC2(OC[C@]3(C)O[C@H]23)O[C@H]2C[C@@]3(C)[C@@H]4CC[C@H]5C(C)(C)C(O[C@@H]6OC[C@@H](O)[C@H](O)[C@H]6O)CC[C@@]56C[C@@]46CC[C@]3(C)[C@@H]12 (stereo partly drawn)
not listed: [10]
inactive: all other assays above

ON=C1CCCCC1
not listed: [6] | [9] | [10]
inactive: all other assays above

C/C(C=O)=C/c1ccccc1
not listed: [6]
inactive: all other assays above

C=C(C)C(=O)OCCCCCC
not listed: [5] | [8] | [9]
inactive: all other assays above

NC(=O)/N=N/C(N)=O
not listed: [5]
inactive: all other assays above

CCOCC(=O)O
not listed: [10]
inactive: all other assays above

S=C([S-])NCCNC(=S)[S-].[Zn+2]
not listed: [5] | [8]
inactive: all other assays above

CCCCCCC(=O)O
not listed: [4] | [9]
inactive: all other assays above

CC(C)C=O
not listed: [4]
inactive: all other assays above

O=[N+]([O-])c1ccc(CCO)cc1
inactive: [1] | [2] | [3] | [4] | [7] | [9]

c1ccc(Nc2ccccc2)cc1
not listed: [5] | [9]
inactive: all other assays above

O=C(O)c1ccc(C(=O)O)cc1
not listed: [5]
inactive: all other assays above

O=C1NC(=O)c2cc([N+](=O)[O-])ccc21
not listed: [5] | [8]
inactive: all other assays above

Nc1nc(-c2ccccc2)cs1
not listed: [5] | [8]
inactive: all other assays above

Cc1cc(C)c(N)cc1C
not listed: [5] | [10]
inactive: all other assays above

Cc1ccc(Br)cc1
not listed: [10]
inactive: all other assays above

O=C1CCC(=O)O1
not listed: [5] | [9]
inactive: all other assays above

c1ccc(Oc2ccccc2)cc1
not listed: [5] | [8]
inactive: all other assays above

O=[N+]([O-])c1ccc(Cl)cc1Cl
not listed: [8] | [10]
inactive: all other assays above

CC(=O)CC(C)C
not listed: [10]
inactive: all other assays above

CC/C=C/C#N
not listed: [10]
inactive: all other assays above

C=CCCCCCCC=C
not listed: [3] | [8] | [9]
inactive: all other assays above

COc1ccc(OC)cc1
not listed: [4] | [10]
inactive: all other assays above

COC(=O)CCCC(=O)OC
not listed: [3]
inactive: all other assays above

CN(C)CCCNCCCN
not listed: [3]
inactive: all other assays above

ClCCl
not listed: [4] | [8]
inactive: all other assays above

CC(C)(c1cc(Br)c(OCC(Br)CBr)c(Br)c1)c1cc(Br)c(OCC(Br)CBr)c(Br)c1 (stereo not drawn)
not listed: [4] | [5]
inactive: all other assays above

FB(F)F
not listed: [4] | [5] | [10]
inactive: all other assays above

C1CCC2OC2C1 (stereo not drawn)
not listed: [4]
inactive: all other assays above

CC=C(Cl)Cl
not listed: [3]
inactive: all other assays above

Nc1cc(S(=O)(=O)O)ccc1O
not listed: [3]
inactive: all other assays above

Cc1cccc2sc(N)nc12
not listed: [4]
inactive: all other assays above

C1COC1
not listed: [3]
inactive: all other assays above

O=[N+]([O-])c1ccccc1CCO
not listed: [4]
inactive: all other assays above

NC(N)=S
not listed: [3] | [9]
inactive: all other assays above

CC(=O)OCc1ccco1
not listed: [4] | [5]
inactive: all other assays above

CCC(C)(C)C
not listed: [4]
inactive: all other assays above

CCCCN(CCO)CCCC
not listed: [4]
inactive: all other assays above

COc1cccc(N)c1
not listed: [4]
inactive: all other assays above

CCCCCCCCC
not listed: [3]
inactive: all other assays above

CC(=O)c1ccc([N+](=O)[O-])cc1
not listed: [4]
inactive: all other assays above

CCOc1cc(OCC)c(C(C)=O)cc1OCC
not listed: [4]
inactive: all other assays above

CC#N
not listed: [4]
inactive: all other assays above

CCCCCCO
not listed: [4] | [5]
inactive: all other assays above
